Screening results deposited in PubChem by National Center for Advancing Translational Sciences (NCATS).
Prx2 Sm inh: Schistosoma mansoni Prx2 inhibition; S. mansoni Prx2 activity coupled to TGR/GSH (TGR is thioredoxin glutathione reductase), NADPH fluorescence loss, qHTS; Potency, µM; AID 448; 0.07% of 65,000 active
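Prx2 activity was followed as the loss of NADPH fluorescence (ex 365/em 450 nm), read every 30 sec for 8 min after H2O2 start. The enzyme mix (50 nM Prx2, 25 nM TGR, GSH, NADPH; pH 7.4 phosphate buffer) was incubated with compound for 15 min at room temperature first.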
AmpC nodet inh: AmpC beta-lactamase inhibition, detergent-free assay; P00811; AmpC nitrocefin hydrolysis, absorbance 480 nm, no detergent; Potency, µM (series often up to 28.7 µM), for inactives: top-dose activity change, negative = inhibition; 1.8% of 71,000 active; AID 585; further: % of control where 0% means no effect
Target sequence (P00811 whole entry, looked up): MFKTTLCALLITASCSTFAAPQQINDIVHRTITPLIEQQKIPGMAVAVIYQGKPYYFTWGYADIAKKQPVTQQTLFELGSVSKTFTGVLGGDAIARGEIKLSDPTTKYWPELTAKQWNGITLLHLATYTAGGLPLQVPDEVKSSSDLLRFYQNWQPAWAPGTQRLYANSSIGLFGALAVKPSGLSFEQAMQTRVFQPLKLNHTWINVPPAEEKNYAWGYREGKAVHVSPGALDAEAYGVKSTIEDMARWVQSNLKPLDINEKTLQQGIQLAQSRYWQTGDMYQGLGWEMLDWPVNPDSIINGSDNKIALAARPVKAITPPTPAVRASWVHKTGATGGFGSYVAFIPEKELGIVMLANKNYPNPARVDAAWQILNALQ
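AmpC in 20 mM phosphate buffer pH 7.0 was preincubated 15 min at room temperature with compounds. Nitrocefin (800 uM stock) was then added and hydrolysis followed at 480 nm every 20 s for 4 min.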
LT uptake inh: blocks cellular internalization of anthrax lethal toxin | Cells, anthrax lethal toxin internalization, FRET ratio (460/530) | Potency, µM (titrated, usually from 40 µM), for inactives: top-dose activity change, negative = inhibition, actives largely listed as inhibitors | 0.67% of 70,000 active; further: on the % scale 0 is the no-effect control and ±100 the full control effect; nearly all actives have a fitted effect of over 50% in size
AmpC det inh: inhibitors of E. coli AmpC beta-lactamase with detergent | Potency, µM (series often up to 28.7 µM), without a hit: top-dose activity change, negative = inhibition | 0.09% of 71,000 active | purified AmpC, nitrocefin hydrolysis with detergent | P00811; active means well fitted curve in the direction sought with a large enough effect; inconclusive means small, poorly fitted or top-dose-only effect; further: on the % scale 0 is the no-effect control and ±100 the full control effect
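E. coli AmpC (5.3 nM) in 20 mM phosphate pH 7.0 with 0.01% Triton X-100, preincubated 15 min RT with compound; nitrocefin (2 uL of 800 uM stock) hydrolysis followed by 480 nm absorbance every 20 s over 4 min.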
Active calls of the source: *; u = inconclusive; x = not tested or not shown; [ ] = remark or other dose. Most compounds without a hit are left out; they make up all but 2.4% or so of the library. Unless noted, the call rests on the fitted dose curve. Potency means the concentration at half of the fitted maximal effect.

SMILES | Prx2 Sm inh | AmpC nodet inh | LT uptake inh | AmpC det inh
CCCN1C(=O)c2cc(C(=O)NC3CCCC3)ccc2C1O (configuration not stated) | >57 | 4µM*[single pt active] | -10% | 13%
CCOC(=O)N1CCN(c2c(NCc3ccccn3)c(=O)c2=O)CC1 | >57 | 4µM*[single pt active] | -14% | 15%
COc1cccc(C2CC(=O)N3CN(c4cccc(Cl)c4C)CSC3=C2C#N)c1OC (configuration not stated) | x | 4µM*[single pt active] | u | 13%
CC1=C(C(=O)O)N2C(=O)[C@@H](NC(=O)[C@@H](N)C3=CCC=CC3)[C@@H]2SC1 | >57 | -17% | 6% | -15%
CC(C)(C)n1nc2c(c1NC(=O)COc1ccc(Cl)cc1)CSC2 | >57 | 13µM* | u | -2%
CCOC(=O)c1cc2ccc(OC(=O)c3ccco3)cc2oc1=O | >57 | 13% | u | -3%
COc1ccccc1S(=O)(=O)Cc1ccc(C(=O)NCc2cccnc2)o1 | >57 | 4µM*[single pt active] | -21% | 15%
Cc1nc(C)c(-c2csc(NCc3ccco3)n2)s1 | >57 | 8% | -2% | 1%
CSCC[C@@H](C(=O)O)N(C)C | >57 | -6%[5.75 µM] | -7%[8 µM] | -7%[5.75 µM]
Cn1c(Cn2c(=O)sc3ccccc32)nnc1SCC(=O)Nc1cccc(Cl)c1 | >57 | 8% | 7% | 23%
CC(C)N(Cc1nc2ccccc2[nH]1)C(C)C | >57 | 4µM*[single pt active] | -10% | 9%
CCN1C(=O)[C@H]2[C@H]3[C@H](O)[C@H](O)C/C(=N/OCC(C)C)[C@H]3CC[C@@H]2C1=O | x | x | -7%[8 µM] | x
CN(C)C(=O)c1ccc(-c2ccc3ncnc(N(C)Cc4ccco4)c3c2)cc1 | >57 | 51% | -13% | 8%
CCN1C(=O)[C@H]2[C@H]3[C@H](O)[C@H](O)C/C(=N/OC[C@@H]4O[C@H](c5ccccc5)C=C[C@@H]4Oc4ccc(OC)cc4)[C@@H]3CC[C@@H]2C1=O | x | x | -5%[8 µM] | x
C[C@@]1(C(NC(=O)Cc2ccc(C(F)(F)F)cc2)c2ccc(-c3ccccc3)cc2)C[C@H]1C1CCCCC1 (some centres not stated) | >57 | 1% | -22% | 0%
COc1ccc2[nH]cc(CCNc3ncncc3-c3cccc(C#N)c3)c2c1 | >57 | 1% | -4% | 10%
Cn1c(Cn2c(=O)sc3ccccc32)nnc1SCC(=O)Nc1ccccc1 | >57 | 4µM*[single pt active] | 1% | 14%
CCOC(=O)N1CCN(c2c(NCCN(C)Cc3ccccc3)c(=O)c2=O)CC1 | >57 | 4µM*[single pt active] | -7% | 10%
CCN(CC)CCNC(=O)c1cn(CC)c2ccc(S(=O)(=O)N(C)C)cc2c1=O | >57 | 3.2µM*[single pt active] | -5% | 13%
CCC(=O)n1nc(-c2ccco2)nc1SCc1ccccc1 | >57 | 4% | -6% | -1%
CN1CCN(CCCNC(=O)c2ccc(CS(=O)(=O)c3ccc(Br)cc3)o2)CC1 | >57 | 22% | -2% | 10%
Cn1c(Cn2c(=O)sc3ccccc32)nnc1SCC(=O)Nc1ccc(F)cc1 | >57 | 4µM*[single pt active] | -6% | 10%
COc1cc(SC)ccc1C(=O)Nc1ccc2c(c1)OCCO2 | >57 | 29% | 10µM* | 5%
COc1ccccc1-c1nnc(SCC(=O)Nc2c(Cl)cccc2Cl)o1 | >57 | -14% | 20% | -3%
Cn1c(N)c(N=Nc2ccc(S(N)(=O)=O)cc2)c(=O)n(C)c1=O | >57 | -4%[5.75 µM] | 8%[8 µM] | 4%[5.75 µM]
SMILES | Prx2 Sm inh | AmpC nodet inh | LT uptake inh | AmpC det inh
COc1cccc(Nc2ncc3nc(CCc4ccccc4)c(=O)n(C)c3n2)c1 | >57 | 11% | u | 0%
O=c1c(-c2cccc(F)c2)nc2cncnc2n1-c1ccccc1 | >57 | 19% | u | -4%
O=C(CSc1nnc(-c2ccccc2)o1)N1CCN(c2ccccc2)CC1 | >57 | 13µM*[single pt active] | u | -4%
Cn1nc(-c2ccc(Cl)cc2)c2cc(C(=O)NCCCN3CCCC3)sc21 | >57 | 4µM*[single pt active] | 2µM* | 13%
Clc1ccc(-n2nnnc2Sc2ncnc3sccc23)cc1 | u | -8% | 6.3µM* | -5%
CCc1ccc(C2CC(c3ccc(Cl)cc3)n3nc(N)nc3N2)cc1 (configuration not stated) | >57 | 4µM*[single pt active] | 3% | 13%
CCOCCCNC(=O)Cn1ncc2c(=O)oc3ccccc3c21 | >57 | 4µM*[single pt active] | -14% | 8%
CCCCCCCCCCCCCCCCCC(=O)NCCc1ccc(O)c(O)c1 | x | x | -7% | x
O=C(NCCN1C(=O)C2C3C=CC(C3)C2C1=O)Nc1cccnc1 (configuration not stated) | >57 | 4µM*[single pt active] | u | 14%
